Values without a mark were called inactive. The source made the active and inactive calls. Rule as the data show it, unless noted: active = inhibition above about 25%; inactive = the rest.
Columns and labels:
[1] = target: Nuclear receptor coactivator 3 (Homo sapiens) (UniProt Q9Y6Q9); assay: NCOA3 GAL4-fusion reporter inhibition – cell-based, luminescence, quadruplicate, confirmation (AID 588792;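 active = mean inhibition over 43.08%, the solvent-only control mean plus 3 SD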;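 also: 0% = DMSO treated cells and 100% = gossypol at 36 µM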); details: HEK293 GAL4-SRC3 luciferase reporter, at 3.6 µM, hits give high values
Sequence of Nuclear receptor coactivator 3 (Homo sapiens) (Q9Y6Q9 whole entry, looked up, the tested form may be a part): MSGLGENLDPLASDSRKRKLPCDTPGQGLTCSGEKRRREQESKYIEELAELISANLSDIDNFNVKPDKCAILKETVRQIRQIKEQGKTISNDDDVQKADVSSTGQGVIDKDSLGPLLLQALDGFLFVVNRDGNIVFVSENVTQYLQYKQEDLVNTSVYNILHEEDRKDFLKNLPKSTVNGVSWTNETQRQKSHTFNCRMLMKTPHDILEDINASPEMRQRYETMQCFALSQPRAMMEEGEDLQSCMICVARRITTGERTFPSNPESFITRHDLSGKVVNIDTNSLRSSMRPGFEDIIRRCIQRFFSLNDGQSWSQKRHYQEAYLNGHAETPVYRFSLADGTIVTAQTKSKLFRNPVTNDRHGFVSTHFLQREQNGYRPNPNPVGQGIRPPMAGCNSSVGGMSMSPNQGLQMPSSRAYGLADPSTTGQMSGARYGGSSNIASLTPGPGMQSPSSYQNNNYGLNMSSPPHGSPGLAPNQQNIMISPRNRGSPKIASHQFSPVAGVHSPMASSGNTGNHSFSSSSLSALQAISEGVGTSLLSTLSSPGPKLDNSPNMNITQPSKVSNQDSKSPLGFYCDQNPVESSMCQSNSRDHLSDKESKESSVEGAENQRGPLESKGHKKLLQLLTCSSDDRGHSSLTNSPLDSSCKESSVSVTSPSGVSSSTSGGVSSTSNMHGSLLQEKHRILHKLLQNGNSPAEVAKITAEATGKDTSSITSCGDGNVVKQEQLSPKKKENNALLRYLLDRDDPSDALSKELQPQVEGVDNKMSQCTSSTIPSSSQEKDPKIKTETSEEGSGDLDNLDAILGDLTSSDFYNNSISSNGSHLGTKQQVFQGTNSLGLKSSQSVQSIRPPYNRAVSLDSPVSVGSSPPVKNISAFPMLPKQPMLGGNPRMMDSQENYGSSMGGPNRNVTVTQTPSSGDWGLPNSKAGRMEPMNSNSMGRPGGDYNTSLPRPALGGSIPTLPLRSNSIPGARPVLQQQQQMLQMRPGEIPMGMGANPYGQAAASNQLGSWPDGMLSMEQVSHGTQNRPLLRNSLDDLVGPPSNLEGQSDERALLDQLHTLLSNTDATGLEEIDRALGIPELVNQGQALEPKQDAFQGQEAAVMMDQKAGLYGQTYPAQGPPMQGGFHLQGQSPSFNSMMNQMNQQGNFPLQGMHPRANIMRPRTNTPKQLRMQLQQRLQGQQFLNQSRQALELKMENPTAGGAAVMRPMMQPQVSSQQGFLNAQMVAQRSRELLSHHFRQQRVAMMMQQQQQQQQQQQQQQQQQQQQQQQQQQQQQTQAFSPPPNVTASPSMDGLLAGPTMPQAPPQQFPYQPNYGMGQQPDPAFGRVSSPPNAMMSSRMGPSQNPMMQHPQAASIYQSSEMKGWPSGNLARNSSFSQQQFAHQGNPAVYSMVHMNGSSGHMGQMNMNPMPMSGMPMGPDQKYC

[2] = tested on: transactivating tegument protein VP16 (Human herpesvirus 1), Gal4-VP16 luciferase reporter; assay: repression of VP16-driven luciferase reporter – cell-based, luminescence, high throughput, counter-screen for SRC3 inhibitor project (AID 588794; in the data active = inhibition above about 30%); details: mammalian cells, at 3.6 µM, hits give high values
[3] = target: Nuclear receptor coactivator 1 (Homo sapiens) (UniProt Q15788); assay: NCOA1 GAL4-fusion reporter inhibition – cell-based, luminescence, quadruplicate, confirmation (AID 588820;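 active = mean inhibition above 46.68%, the untreated control wells mean plus 3 SD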;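 also: 0% = DMSO wells and 100% = gossypol 36 µM treated wells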); details: HEK293 GAL4-SRC1 luciferase reporter, at 3.6 µM, hits give high values
Sequence of Nuclear receptor coactivator 1 (Homo sapiens) (Q15788 whole entry, looked up, the tested form may be a part): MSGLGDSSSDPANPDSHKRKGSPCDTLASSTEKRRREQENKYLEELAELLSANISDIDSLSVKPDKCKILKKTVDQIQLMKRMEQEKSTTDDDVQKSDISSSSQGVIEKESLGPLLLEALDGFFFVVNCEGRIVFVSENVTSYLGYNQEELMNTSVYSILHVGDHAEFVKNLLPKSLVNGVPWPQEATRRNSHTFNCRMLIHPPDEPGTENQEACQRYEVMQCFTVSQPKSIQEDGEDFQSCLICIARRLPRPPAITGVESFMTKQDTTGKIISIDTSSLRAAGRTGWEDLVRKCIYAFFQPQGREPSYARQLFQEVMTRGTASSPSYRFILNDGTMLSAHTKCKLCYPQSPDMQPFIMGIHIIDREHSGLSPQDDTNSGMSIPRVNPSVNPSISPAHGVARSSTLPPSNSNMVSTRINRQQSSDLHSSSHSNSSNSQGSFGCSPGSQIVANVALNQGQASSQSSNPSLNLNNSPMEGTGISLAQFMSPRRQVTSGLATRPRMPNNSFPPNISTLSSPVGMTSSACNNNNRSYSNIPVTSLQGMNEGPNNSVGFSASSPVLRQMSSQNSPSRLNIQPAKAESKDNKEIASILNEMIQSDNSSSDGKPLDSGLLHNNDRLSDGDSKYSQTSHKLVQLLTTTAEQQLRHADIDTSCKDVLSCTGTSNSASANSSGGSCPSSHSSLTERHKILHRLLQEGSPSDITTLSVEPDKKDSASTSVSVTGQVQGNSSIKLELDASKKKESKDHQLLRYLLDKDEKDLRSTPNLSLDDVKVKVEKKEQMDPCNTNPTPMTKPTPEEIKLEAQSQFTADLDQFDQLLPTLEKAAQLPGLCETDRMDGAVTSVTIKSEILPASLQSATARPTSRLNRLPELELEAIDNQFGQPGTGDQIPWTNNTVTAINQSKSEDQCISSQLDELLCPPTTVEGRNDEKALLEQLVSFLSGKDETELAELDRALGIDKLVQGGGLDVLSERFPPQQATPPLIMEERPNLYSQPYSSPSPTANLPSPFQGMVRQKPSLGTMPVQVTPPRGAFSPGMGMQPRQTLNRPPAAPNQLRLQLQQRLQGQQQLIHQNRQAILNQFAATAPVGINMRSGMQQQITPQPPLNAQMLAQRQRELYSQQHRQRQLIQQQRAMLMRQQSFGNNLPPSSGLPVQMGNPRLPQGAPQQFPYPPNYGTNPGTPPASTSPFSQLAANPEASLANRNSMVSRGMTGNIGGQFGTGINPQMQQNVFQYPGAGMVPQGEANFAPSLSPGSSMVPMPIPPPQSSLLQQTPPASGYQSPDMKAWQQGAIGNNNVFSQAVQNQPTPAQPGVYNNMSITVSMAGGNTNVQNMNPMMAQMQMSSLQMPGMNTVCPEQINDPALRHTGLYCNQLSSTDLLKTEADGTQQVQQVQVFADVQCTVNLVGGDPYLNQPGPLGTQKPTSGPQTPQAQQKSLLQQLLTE

[4] = repression of VP16-driven luciferase reporter – cell-based, luminescence, high throughput, counter-screen for SRC1 inhibitor project (AID 588824); details: cell-based VP16 transactivation luciferase luminescence; at 3.6 µM; hits give high values

Row | Structure (SMILES) | inhibition [1] | inhibition [2] | inhibition [3] | inhibition [4]
1 | CC(C)(C)n1ncc2c(=O)n(CC(=O)OCc3ccccc3)cnc21 | 31.6% | 17% | -21.8% | -23.3%
2 | C#CCN(C[C@@H]1[C@@H](OC(=O)NCCCCCC)[C@@H](OC(=O)NCCCCCC)Cn2c(=O)ccc(=O)n21)S(=O)(=O)c1ccc(C)cc1 | 23.3% | 31.7% (active) | 23.8% | 33.4% (active)
3 | C=CC[n+]1ccc(/C=C2\C=Cc3cc(C)ccc3N2CC)c2ccccc21 | 79.4% (active) | 86% (active) | 63.8% (active) | 86.7% (active)
4 | COc1ccc2[nH]c3c(c2c1)CCNC3=O | 53.2% (active) | 42.7% (active) | 62.3% (active) | 33.7% (active)
5 | O=c1[nH]c(=S)ccn1C1OC(CO)C(O)C1O (stereo not drawn) | 3.59% | -0.78% | -11.9% | -8.74%
6 | Cc1ccc2nc(NNC(=O)c3ccc(S(=O)(=O)N4CCc5ccccc5C4)cc3)sc2c1 | 41.8% | 46.4% (active) | 45% | 50% (active)
7 | CCCCC(=O)NC(c1ccc(C(C)C)cc1)c1ccc2cccnc2c1O (stereo not drawn) | 62% (active) | 61.1% (active) | 58.2% (active) | 66% (active)
8 | Cc1nnsc1C(=O)N/N=C/c1ccc2ccccc2c1O | 84.2% (active) | 71.3% (active) | 75% (active) | 69.8% (active)
9 | N=c1c2c(-c3ccccc3)c(-c3ccccc3)n(Cc3ccco3)c2ncn1CCCO | 26.8% | 52.6% (active) | 36.9% | 51.3% (active)
10 | CCOC(=O)c1c(C)c2c(=O)[nH]cnc2n1-c1ccccc1 | 51.5% (active) | 36.8% (active) | 59.9% (active) | 39.9% (active)
11 | NC(=S)N/N=C1\CCSc2ccc(Cl)cc21 | 39.3% | 22.9% | 6.53% | 16.1%
12 | COc1cc(/C=N/NC(=Nc2ccc(C)cc2)c2nc3ccccc3s2)ccc1O | 35.6% | 9.45% | 11.4% | -38%

From PubChem BioAssay
